Experiment [1] addresses alpha-glucosidase (Oryza sativa, rice) (UniProt Q653V4). Nature of the experiment: Counterscreen for Glucocerebrosidase Inhibitors: qHTS Assay for Rice alpha-Glucosidase at pH 5.0 (AID 997).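 Also: 0% = full activity with enzyme and -100% = basal without enzyme.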 The method in brief:
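Rice alpha-glucosidase (4 nM final) with 400 uM 4-methylumbelliferyl-alpha-D-glucopyranoside in citrate buffer pH 5.0, 20 min at room temperature, stopped at pH 10; fluorescence 365/440 nm, compounds 0.7 nM–77 uM, AC50 from Hill fits.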

Experiment [2] is described as follows: Validation of Assay for Modulators of Lamin A Splicing (AID 1459; active = well fitted curve in the direction sought with a large enough effect in the signal ratio; the % refers to the signal ratio;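 also: cells exposed to compound for two days before reading; 0% is about no effect; ratio rise marks activators and ratio drop marks inhibitors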). The gist of the method: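 HeLa S3 lamin A-EGFP/DsRed2 stable clone, 600 cells/well, Opti-MEM 2% FBS; compounds by pin tool; 48 hrs, 37 °C/5% CO2; Acumen 488 nm scan, objects 10-100 um; GFP/RFP intensity ratio.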
A short description of experiment [3]: qHTS Assay for Lipid Storage Modulators (AID 1519; calls by dose curve; as to activity change, negative = inhibition: % is scaled to controls: 0 for no effect and ±100 for the full control effect). To be noted: Drosophila S3 cells, BODIPY lipid droplet/cell ratio, laser cytometry, cells loaded with oleic acid. The gist of the method:
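Cells seeded at 5,000 per well were treated with compounds over a concentration series and loaded with oleic acid (400 uM, as added). Lipid droplet fluorescence (488 nm excitation, 500-530 nm channel) was read by laser-scanning cytometry and normalized to 20 uM Triacsin C.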

Experiment [4] has as its target DNA repair nuclease/redox regulator APEX1 (Homo sapiens) (UniProt P27695). Nature of the experiment: qHTS Validation Assay for Inhibitors of the Human Apurinic/apyrimidinic Endonuclease 1 (APE1) (AID 1705; also: potency is read from the fitted curve at half-maximal effect;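 as to activity change, negative = inhibition: TAMRA fluorescence gain over two minutes as APE1 cuts a quenched THF abasic duplex; % is scaled to controls: 0 for no effect and ±100 for the full control effect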). The gist of the method: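 qHTS, 1536-well. APE1 + cpd 15 min RT → 50 nM TAMRA/BHQ-2 THF-abasic dsDNA substrate → kinetic fluorescence, 3 reads/60 s; delta(read3−read1) = reaction progress. No-enzyme buffer = negative control.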

A short description of experiment [5]: Counterscreen for APE1 Inhibitors: Fluorescent Dye Displacement Validation Assay (AID 1707). Also: potency is read from the fitted curve at half-maximal effect.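 As to activity change, negative = inhibition: plate controls were ThO with dsDNA and no compound for no effect and ThO without dsDNA for full effect.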 The method in brief: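 ThO 250 nM + dsDNA 50 nM (THF abasic site, 5'-TAMRA), Tris-HCl pH7.5/50mM NaCl/2 mM MgCl2/0.01% Tween-20; compounds pin-transferred; ex 480/em 540 nm endpoint. Neutral = no compound; no-DNA ThO wells = negative control.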
Experiment [6] has as its target Endonuclease 4 (Escherichia coli (strain K12)) (UniProt P0A6C1). Nature of the experiment: Counterscreen for APE1 Inhibitors: qHTS Validation Assay for Inhibitors of Endonuclease IV (AID 1708). Also: potency is read from the fitted curve at half-maximal effect. As to activity change, negative = inhibition: % is scaled to controls: 0 for no effect and ±100 for the full control effect. The method in brief:
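Cleavage of a quenched abasic-site DNA duplex (50 nM, 5'-TAMRA, 3'-BHQ-2) by 2 nM enzyme is followed as fluorescence increase. Compounds are preincubated with enzyme 15 min at room temperature before substrate addition.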

Experiment [7] is described as follows: qHTS for differential inhibitors of proliferation of Plasmodium falciparum line GB4 (AID 1816).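 Also: parasite growth measured after 72 h incubation; 0% = vehicle DMSO and -100% = reference inhibitor.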 Conditions: Potency: Plasmodium falciparum GB4 proliferation inhibition.
Experiment [8] can be described thus: qHTS for differential inhibitors of proliferation of Plasmodium falciparum line Dd2 (AID 1882).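 Also: compound exposure of 72 h on infected erythrocytes; plate controls were DMSO vehicle for no effect and 0.29 µM artemisinin for full effect; nearly all actives have a fitted effect of over 65% in size.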 Conditions: Potency: Plasmodium falciparum Dd2 proliferation inhibition. The gist of the method:
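SYBR Green I DNA fluorescence read-out, ex 485/em 535 nm. Signals were normalized to 0.29 uM artemisinin and DMSO wells, then corrected using vehicle-only plates flanking each stack. Parasite growth ran 72 h in erythrocytes before lysis.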

A short description of experiment [9]: qHTS Assay for Modulators of Human Peripheral Myelin Protein 22 (PMP22) Expression/Activity (AID 1967; active = well fitted curve in the direction sought with a large enough effect in the signal ratio; the % refers to the signal ratio;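 also: 0% = untreated cells and 100% end not stated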). The gist of the method:
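Luminescence ratio of Pmp22 promoter-driven green luciferase to EF-alpha-driven red luciferase, in engineered mouse MSC80 Schwann cells, served as read-out. Compounds were incubated 24h; untreated cells defined 0% Activity; curves were classified by r2, magnitude and activity.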

Experiment [10] concerns the target Ferritin light chain (Equus caballus) (UniProt P02791). Nature of the experiment: qHTS Validation Assay for Identification of Novel General Anesthetics (AID 2323). Also: % is scaled to controls: 0 for no effect and ±100 for the full control effect. The method in brief:
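Fluorescence at 535 nm (excitation 380 nm) reported loss of 1-AMA binding to horse-spleen apoferritin (10 uM) in PBS with 50% saturated 1-aminoanthracene, after 10 min room-temperature incubation with compound; values from Hill fits of normalized response.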

Experiment [11] has as its target ATP-dependent DNA helicase Q1 (Homo sapiens) (UniProt P46063). Nature of the experiment: qHTS Validation Assay for Inhibitors of RecQ-Like Dna Helicase 1 (RECQ1) (AID 2353).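 Also: plate controls were DMSO vehicle for no effect and enzyme-free control for full effect.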 The gist of the method:
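50 nM RECQ1T1 preincubated 15 min with compound in Tris pH 8.0 buffer with MgCl2, DTT, Tween-20 and 2.5 ug/ml poly(dI-dC); started with 200 nM TAMRA/BHQ-2 forked duplex and 2 mM ATP. Unwinding read as fluorescence (525/598 nm), two reads 2 h apart.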

The target of experiment [12] is RecQ-like DNA helicase BLM (Homo sapiens) (UniProt P54132). Nature of the experiment: qHTS Validation Assay for Inhibitors of Bloom's syndrome helicase (BLM) (AID 2364).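 Also: plate controls were DMSO vehicle for no effect and enzyme-free control for full effect.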 The gist of the method: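 50 nM BLM preincubated 15 min at room temperature with compound in pH 8.0 Tris buffer containing 2.5 ug/ml poly(dI-dC); started with 200 nM TAMRA/BHQ-2 forked duplex and 2 mM ATP (final). Unwinding read as TAMRA fluorescence increase, two reads 2 h apart.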
Chain of RecQ-like DNA helicase BLM (Homo sapiens) (P54132 whole entry, looked up): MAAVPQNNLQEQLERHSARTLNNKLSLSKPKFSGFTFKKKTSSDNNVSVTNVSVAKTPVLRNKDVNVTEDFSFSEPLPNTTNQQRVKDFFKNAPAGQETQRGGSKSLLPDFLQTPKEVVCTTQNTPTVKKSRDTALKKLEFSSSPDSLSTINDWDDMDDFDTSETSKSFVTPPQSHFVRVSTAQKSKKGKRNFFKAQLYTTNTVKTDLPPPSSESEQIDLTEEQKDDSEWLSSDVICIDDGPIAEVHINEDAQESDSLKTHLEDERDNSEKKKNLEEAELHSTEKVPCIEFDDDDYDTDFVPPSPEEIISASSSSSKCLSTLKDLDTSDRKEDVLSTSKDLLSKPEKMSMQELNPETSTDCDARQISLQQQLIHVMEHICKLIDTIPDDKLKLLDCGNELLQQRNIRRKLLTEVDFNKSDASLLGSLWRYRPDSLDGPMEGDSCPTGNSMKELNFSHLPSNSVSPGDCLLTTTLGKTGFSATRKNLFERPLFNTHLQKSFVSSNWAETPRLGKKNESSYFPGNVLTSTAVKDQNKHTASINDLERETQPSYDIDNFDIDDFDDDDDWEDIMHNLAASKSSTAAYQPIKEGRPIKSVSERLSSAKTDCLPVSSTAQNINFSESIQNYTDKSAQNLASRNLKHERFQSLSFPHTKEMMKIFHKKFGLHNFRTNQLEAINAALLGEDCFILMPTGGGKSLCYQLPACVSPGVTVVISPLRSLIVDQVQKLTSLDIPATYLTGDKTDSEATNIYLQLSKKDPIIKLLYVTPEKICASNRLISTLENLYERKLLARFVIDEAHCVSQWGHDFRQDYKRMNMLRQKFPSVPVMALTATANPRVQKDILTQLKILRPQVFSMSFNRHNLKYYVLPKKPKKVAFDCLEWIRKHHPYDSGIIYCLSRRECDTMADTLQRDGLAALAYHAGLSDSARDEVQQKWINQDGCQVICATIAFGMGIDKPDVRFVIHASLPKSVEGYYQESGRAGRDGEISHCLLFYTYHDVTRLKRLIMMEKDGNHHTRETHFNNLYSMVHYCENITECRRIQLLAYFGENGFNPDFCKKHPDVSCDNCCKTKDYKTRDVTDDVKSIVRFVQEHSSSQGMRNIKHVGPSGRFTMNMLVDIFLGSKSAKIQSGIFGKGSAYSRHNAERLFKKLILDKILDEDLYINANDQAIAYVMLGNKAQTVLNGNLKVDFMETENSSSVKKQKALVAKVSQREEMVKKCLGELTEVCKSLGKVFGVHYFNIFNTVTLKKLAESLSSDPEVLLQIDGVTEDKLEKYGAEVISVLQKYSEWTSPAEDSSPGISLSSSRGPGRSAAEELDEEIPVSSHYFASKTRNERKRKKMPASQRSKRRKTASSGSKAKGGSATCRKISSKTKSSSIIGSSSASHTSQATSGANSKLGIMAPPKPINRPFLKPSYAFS

Experiment [13] is described as follows: qHTS for differential inhibitors of proliferation of Plasmodium falciparum line 7G8 (AID 1815).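 Also: parasite growth measured after three days of incubation.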 Also: potency is read from the fitted curve at half-maximal effect.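 As to activity change, negative = inhibition: plate controls were vehicle wells for no effect and reference inhibitor wells for full effect.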
A short description of experiment [14]: qHTS for differential inhibitors of proliferation of Plasmodium falciparum line 3D7 (AID 1876).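 Also: parasite growth measured after three days of culture; 0% = vehicle wells and -100% = reference inhibitor wells.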
A short description of experiment [15]: qHTS for differential inhibitors of proliferation of Plasmodium falciparum line D10 (AID 1877).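 Also: parasites grown with compound for 72 h before DNA staining; plate controls were vehicle wells for no effect and reference inhibitor wells for full effect.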
Experiment [16] is described as follows: qHTS for differential inhibitors of proliferation of Plasmodium falciparum line W2 (AID 1883).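 Also: parasites grown with compound for 72 h before lysis and staining.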 Also: potency is read from the fitted curve at half-maximal effect.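 As to activity change, negative = inhibition: 0% = vehicle wells and -100% = control inhibitor wells.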 Conditions: Potency: Plasmodium falciparum W2 proliferation inhibition.
Experiment [17] can be described thus: qHTS for differential inhibitors of proliferation of Plasmodium falciparum line HB3 (AID 1886).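 Also: parasites grown with compound for 72 h before SYBR Green readout.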 Also: potency is read from the fitted curve at half-maximal effect.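 As to activity change, negative = inhibition: plate controls were vehicle for no effect and reference inhibitor for full effect.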 Conditions: Potency: Plasmodium falciparum HB3 proliferation inhibition.
The mark [18] stands for this setting: measured here: cell count channel max response.
Where [19] appears, read: measured here: lipid channel max response.

Experimental findings from PubChem BioAssay (NCATS) are described below.

The structures appear in SMILES notation. Where “and” joins values, the source holds several entries; their conditions need not be identical. Equal values may be shown once. Records with an inconclusive call do not appear. Calls of active or inactive are those of the source. Unless noted, calls follow the shape of the dose curve; as a rule, active = well fitted curve in the direction sought with a large enough effect; inconclusive = small, poorly fitted or top-dose-only effect, or another doubt; inactive = no such curve, though single readings can be large; an effect the other way counts as inactive or inconclusive.

Chain of ATP-dependent DNA helicase Q1 (Homo sapiens) (P46063 whole entry, looked up): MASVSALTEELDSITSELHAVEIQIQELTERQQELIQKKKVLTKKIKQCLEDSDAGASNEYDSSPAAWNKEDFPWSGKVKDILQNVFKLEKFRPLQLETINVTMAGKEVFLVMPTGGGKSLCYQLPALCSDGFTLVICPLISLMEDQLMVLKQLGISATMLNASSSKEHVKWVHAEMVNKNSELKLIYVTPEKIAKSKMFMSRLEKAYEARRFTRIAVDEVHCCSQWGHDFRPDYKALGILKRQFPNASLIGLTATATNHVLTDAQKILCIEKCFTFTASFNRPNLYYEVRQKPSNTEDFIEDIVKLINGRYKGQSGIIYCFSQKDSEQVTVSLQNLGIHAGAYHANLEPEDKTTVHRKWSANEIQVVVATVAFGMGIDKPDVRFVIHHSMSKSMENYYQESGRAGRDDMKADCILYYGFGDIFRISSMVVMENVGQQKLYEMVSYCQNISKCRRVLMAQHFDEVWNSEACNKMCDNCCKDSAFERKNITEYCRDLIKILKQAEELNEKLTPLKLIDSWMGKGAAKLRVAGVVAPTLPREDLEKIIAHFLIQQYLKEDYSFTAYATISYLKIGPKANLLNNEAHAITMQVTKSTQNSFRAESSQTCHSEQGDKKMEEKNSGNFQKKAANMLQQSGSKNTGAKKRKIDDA
Chain of Ferritin light chain (Equus caballus) (P02791 2-175 limits assumed): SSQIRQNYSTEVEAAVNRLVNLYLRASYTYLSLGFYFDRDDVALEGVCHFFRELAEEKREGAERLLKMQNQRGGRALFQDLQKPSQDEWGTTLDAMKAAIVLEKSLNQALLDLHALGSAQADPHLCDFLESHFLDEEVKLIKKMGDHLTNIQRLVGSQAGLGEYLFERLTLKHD
Chain of DNA repair nuclease/redox regulator APEX1 (Homo sapiens) (P27695 whole entry, looked up): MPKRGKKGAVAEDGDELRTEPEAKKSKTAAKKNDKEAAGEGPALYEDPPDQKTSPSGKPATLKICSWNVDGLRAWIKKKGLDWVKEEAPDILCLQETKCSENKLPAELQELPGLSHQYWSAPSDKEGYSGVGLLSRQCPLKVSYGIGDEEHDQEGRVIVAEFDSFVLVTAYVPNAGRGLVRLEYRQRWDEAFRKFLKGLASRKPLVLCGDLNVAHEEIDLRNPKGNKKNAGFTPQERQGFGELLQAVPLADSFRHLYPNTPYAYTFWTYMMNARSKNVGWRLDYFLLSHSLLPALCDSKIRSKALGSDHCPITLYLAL

Regarding `NOCC(=O)O`, the outcome in [1], in experiment [2] and in experiment [9] was inactive. Further, in experiment [3] (at 57.5 µM (top of the series)), the activity change, negative = inhibition is 2.14% (inactive). For the same compound, the max response is -5.32% in experiment [3] (setting [18]) and 0.0357% in experiment [3] (setting [19]). The Potency entry in experiment [4], in [5], in [6], in experiment [7], in [8] and in [10] was “inactive” in each case. Moreover, the Potency entry in experiment [11] and in experiment [12] was “inactive” each time.

In the case of `COc1ccc(-c2ccc(N)[n+](CCCC(=O)O)n2)cc1`, the compound was called inactive in experiment [1], in experiment [2] and in experiment [9]. Also, the activity change, negative = inhibition in experiment [3] (at 25.7 µM (top of the series)) is -0.132% (inactive). Moreover, the max response turned out to be 3.21% in experiment [3] (setting [18]) and 7.04% in experiment [3] (setting [19]). Further, the Potency entry in experiment [4], in experiment [5], in experiment [6], in [13], in experiment [7] and in [14] was “inactive” each time. For the same compound, the Potency result in experiment [15], in [8], in experiment [16], in [17], in experiment [10] and in experiment [11] was “inactive” in each case. Moreover, the Potency result in [12] is “inactive”.

With `CCCn1c(=O)c2c(ncn2C)n(CCC)c1=O`, the outcome in [1] and in [2] was inactive. The activity change, negative = inhibition in [3] (at 57.5 µM (top of the series)) is -2.98% (inactive). For the same compound, the max response in experiment [3] (setting [18]) is -22.4%; in experiment [3] (setting [19]), -33.5%. Besides, the Potency entry in experiment [4], in [5], in [6], in experiment [13], in [7] and in experiment [14] was “inactive” throughout. The Potency entry in [15], in experiment [8], in experiment [17], in experiment [10] and in experiment [11] was “inactive” in each case.

Regarding `Cc1nc(N=Nc2cc(S(=O)(=O)O)c3cc([N+](=O)[O-])cc(S(=O)(=O)O)c3c2)c(COP(=O)(O)O)c(C=O)c1O`, the result in [1], in [2] and in [9] was inactive. The activity change, negative = inhibition in [3] (at 57.5 µM (top of the series)) was -4.26% (inactive). Moreover, the max response was 6.63% in [3] (setting [18]) and 4.35% in [3] (setting [19]). The Potency in [4] was 2.82 µM (active); in experiment [5], 10 µM (active); in experiment [6], 15.8 µM (active). Further, the Potency entry in experiment [14], in experiment [8] and in experiment [16] was “inactive” each time.

For `COc1cc(CC(=O)O)ccc1O`, the result in experiment [1], in [2] and in experiment [9] was inactive. In addition, in [3] (at 57.5 µM (top of the series)), the activity change, negative = inhibition is -0.731% (inactive). Moreover, the max response stood at 56.6% in [3] (setting [18]) and 57.3% in [3] (setting [19]). Also, the Potency entry in [4], in [5], in experiment [6], in experiment [13], in experiment [7] and in experiment [14] was “inactive” each time. The Potency result in [15], in experiment [8], in experiment [16], in experiment [17], in experiment [10] and in experiment [11] was “inactive” throughout.

For the compound `C=C(C)C1CC=C(C(=O)O)CC1` (stereo not given), the compound was called inactive in experiment [2] and in experiment [9]. Besides, the activity change, negative = inhibition in [3] (at 57.5 µM (top of the series)) was 0.974% (inactive) and 1.72% (inactive). For the same compound, the max response is 16.2% and 48.1% in [3] (setting [18]); 18.4% and 48.7% in [3] (setting [19]). The Potency entry in [4], in experiment [5], in experiment [6], in experiment [13], in experiment [7] and in experiment [14] was “inactive” each time. In addition, the Potency result in experiment [15], in experiment [8], in experiment [16], in experiment [17], in [10] and in experiment [11] was “inactive” in each case. Moreover, the Potency entry in experiment [12] is “inactive”.

In the case of `CC(=O)NCCc1c[nH]c2ccc(O)cc12`, the call in experiment [1], in experiment [2] and in [9] was inactive. Also, the activity change, negative = inhibition in experiment [3] (at 57.5 µM (top of the series)) was 10.9% (inactive). The values for the max response in experiment [3] (setting [18]) and in experiment [3] (setting [19]) were 15.4% and 28.6%, respectively. The Potency entry in experiment [4], in [5], in [6], in experiment [13], in experiment [7] and in [14] was “inactive” throughout. The Potency entry in experiment [15], in [8], in [16], in experiment [17], in experiment [10] and in experiment [11] was “inactive” throughout.

`Cn1c(=O)c2c(nc(/C=C/c3cccc(Cl)c3)n2C)n(C)c1=O`: the compound was classed as inactive in [2]. Further, the activity change, negative = inhibition in experiment [3] (at 57.5 µM (top of the series)) was -4.15% (inactive). Also, the max response was -60.2% in experiment [3] (setting [18]) and -62% in [3] (setting [19]). Also, the Potency entry in experiment [4], in [5] and in experiment [6] was “inactive” in each case. Further, the Potency in [13] was 10 µM (active); in experiment [16] it was 11.2 µM (active); in [17], 12.6 µM (active).
